Source: the supplement of paper PMC11732987, “Enantioselective OTUD7B fragment discovery through chemoproteomics screening and high-throughput optimisation” (Communications Chemistry, 2025)

Tests used:
Experiment in all cases: log2 ratio of Biotin-Ahx-Ub-VS probe labelling (fragment/DMSO); higher = less target engagement (more negative = stronger competition), active = hit call of the paper (q ≤ 0.05, log2 ratio ≤ -1)
Details in all cases: compound concentration: 200 uM; treatment time: 3 h
USP42 = molecular target: T1, USP42 (UniProt Q9H9J4)
T1 sequence (whole entry): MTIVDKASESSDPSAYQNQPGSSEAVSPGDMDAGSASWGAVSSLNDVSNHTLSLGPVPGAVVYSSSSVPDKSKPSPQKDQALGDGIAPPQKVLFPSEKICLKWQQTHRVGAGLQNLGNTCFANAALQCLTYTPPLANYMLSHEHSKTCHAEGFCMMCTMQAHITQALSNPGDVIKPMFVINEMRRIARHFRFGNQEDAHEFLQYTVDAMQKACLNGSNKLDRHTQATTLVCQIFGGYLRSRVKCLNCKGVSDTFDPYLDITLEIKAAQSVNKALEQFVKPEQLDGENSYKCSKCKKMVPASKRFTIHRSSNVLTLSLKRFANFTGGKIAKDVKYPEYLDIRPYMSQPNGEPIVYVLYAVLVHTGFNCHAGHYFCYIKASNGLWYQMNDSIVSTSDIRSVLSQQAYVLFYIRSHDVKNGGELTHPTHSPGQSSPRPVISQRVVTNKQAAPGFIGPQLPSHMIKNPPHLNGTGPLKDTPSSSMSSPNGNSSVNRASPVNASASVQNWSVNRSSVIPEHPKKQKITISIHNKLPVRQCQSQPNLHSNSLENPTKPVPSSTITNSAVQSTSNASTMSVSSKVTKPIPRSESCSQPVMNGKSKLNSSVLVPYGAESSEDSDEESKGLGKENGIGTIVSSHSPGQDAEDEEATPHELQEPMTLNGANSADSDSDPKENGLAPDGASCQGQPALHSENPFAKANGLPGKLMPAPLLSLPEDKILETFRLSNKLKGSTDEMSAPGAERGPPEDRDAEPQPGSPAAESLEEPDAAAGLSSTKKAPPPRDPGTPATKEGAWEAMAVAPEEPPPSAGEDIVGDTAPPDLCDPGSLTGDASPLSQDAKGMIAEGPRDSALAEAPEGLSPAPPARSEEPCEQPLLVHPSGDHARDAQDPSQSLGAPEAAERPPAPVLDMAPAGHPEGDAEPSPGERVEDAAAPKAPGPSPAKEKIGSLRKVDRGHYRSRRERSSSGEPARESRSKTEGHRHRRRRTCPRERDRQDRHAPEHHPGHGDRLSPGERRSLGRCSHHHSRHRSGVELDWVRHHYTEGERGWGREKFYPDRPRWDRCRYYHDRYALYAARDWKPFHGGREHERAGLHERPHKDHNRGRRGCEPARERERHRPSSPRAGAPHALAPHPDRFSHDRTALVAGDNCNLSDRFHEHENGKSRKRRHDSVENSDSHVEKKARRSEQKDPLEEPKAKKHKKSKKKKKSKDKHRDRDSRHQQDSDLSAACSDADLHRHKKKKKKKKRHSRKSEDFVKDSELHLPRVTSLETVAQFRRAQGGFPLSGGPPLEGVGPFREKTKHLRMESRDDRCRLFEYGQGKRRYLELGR
In short: (§1)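 The table lists average log2 ratios of fragment over vehicle, from an unpaired t-test on global-median-normalised Spectronaut label-free quantities. Proteins with ≥2 unique peptides were used. Samples were HEK293T lysate (495 µg) treated in triplicate with fragment at 200 µM or vehicle for 3 h, then with Biotin-Ahx-Ub-VS (0.5 µM final) for 1 h, with labelled DUBs NeutrAvidin-enriched and run by diaPASEF LC-MS/MS.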

USP46 = USP46 (UniProt P62068)
In short: as §1

USP47 = molecular target: T2, USP47 (UniProt Q96K76)
T2 sequence (whole entry): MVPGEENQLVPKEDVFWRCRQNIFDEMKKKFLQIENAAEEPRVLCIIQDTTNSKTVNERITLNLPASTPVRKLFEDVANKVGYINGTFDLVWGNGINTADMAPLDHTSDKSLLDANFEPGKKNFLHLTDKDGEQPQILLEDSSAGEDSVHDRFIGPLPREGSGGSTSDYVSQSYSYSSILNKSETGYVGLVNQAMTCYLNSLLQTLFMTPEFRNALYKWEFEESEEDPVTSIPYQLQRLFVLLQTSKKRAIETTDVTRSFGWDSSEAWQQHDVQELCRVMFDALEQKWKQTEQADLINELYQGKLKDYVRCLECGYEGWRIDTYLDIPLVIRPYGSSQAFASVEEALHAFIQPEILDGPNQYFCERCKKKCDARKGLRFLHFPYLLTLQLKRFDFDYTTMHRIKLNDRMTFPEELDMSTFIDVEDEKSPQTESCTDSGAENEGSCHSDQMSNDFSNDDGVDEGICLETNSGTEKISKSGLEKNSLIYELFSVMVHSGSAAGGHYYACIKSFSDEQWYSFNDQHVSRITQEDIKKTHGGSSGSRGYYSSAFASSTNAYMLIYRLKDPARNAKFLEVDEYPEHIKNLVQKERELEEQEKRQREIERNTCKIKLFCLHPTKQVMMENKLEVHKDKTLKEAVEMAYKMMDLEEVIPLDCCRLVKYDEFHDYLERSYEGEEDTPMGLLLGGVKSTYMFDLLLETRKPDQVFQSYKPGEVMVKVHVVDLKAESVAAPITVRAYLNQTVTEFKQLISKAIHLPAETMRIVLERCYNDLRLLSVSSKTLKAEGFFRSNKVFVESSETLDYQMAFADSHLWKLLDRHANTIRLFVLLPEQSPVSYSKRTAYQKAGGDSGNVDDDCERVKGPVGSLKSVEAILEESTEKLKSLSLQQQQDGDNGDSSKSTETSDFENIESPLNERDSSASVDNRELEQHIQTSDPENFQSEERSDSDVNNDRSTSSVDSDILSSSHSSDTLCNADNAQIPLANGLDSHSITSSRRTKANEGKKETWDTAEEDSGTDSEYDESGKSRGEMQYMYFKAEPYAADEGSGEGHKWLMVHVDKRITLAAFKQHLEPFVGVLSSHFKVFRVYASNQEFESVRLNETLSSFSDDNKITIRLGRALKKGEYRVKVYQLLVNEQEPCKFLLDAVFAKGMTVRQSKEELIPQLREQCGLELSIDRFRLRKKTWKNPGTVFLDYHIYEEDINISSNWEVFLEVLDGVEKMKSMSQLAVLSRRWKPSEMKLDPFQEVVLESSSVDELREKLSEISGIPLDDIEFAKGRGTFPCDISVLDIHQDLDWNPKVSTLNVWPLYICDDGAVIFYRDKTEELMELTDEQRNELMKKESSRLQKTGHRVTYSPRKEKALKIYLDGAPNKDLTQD
In short: as §1

USP48 = molecular target: T3, USP48 (UniProt Q86UV5)
T3 sequence (whole entry): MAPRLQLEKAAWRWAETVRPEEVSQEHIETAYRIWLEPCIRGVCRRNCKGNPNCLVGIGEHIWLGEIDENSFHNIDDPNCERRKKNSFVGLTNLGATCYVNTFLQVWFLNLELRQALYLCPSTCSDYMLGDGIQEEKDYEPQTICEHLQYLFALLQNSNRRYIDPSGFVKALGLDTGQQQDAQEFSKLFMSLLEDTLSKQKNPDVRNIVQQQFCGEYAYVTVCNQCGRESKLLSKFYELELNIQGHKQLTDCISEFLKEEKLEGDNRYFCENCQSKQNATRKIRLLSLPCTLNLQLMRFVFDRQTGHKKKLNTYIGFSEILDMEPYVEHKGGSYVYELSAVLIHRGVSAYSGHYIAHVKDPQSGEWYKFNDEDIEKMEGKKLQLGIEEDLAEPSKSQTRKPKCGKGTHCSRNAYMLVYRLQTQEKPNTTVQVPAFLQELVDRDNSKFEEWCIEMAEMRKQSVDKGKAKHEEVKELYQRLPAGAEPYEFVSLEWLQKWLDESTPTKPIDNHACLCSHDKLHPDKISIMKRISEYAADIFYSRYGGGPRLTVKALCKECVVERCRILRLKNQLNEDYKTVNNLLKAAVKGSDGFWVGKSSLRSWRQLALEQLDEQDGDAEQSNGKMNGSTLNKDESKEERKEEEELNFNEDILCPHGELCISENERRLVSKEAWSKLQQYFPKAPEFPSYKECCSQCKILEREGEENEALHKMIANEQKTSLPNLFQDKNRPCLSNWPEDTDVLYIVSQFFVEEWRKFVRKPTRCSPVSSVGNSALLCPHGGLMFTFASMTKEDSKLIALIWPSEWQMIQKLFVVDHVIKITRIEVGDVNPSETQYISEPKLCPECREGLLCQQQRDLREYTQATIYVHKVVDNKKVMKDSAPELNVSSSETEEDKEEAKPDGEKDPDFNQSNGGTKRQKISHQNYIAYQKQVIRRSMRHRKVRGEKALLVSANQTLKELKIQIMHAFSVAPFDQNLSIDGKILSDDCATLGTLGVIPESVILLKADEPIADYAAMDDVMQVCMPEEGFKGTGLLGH
In short: as §1

USP5 = molecular target: T4, USP5 (UniProt P45974)
T4 sequence (whole entry): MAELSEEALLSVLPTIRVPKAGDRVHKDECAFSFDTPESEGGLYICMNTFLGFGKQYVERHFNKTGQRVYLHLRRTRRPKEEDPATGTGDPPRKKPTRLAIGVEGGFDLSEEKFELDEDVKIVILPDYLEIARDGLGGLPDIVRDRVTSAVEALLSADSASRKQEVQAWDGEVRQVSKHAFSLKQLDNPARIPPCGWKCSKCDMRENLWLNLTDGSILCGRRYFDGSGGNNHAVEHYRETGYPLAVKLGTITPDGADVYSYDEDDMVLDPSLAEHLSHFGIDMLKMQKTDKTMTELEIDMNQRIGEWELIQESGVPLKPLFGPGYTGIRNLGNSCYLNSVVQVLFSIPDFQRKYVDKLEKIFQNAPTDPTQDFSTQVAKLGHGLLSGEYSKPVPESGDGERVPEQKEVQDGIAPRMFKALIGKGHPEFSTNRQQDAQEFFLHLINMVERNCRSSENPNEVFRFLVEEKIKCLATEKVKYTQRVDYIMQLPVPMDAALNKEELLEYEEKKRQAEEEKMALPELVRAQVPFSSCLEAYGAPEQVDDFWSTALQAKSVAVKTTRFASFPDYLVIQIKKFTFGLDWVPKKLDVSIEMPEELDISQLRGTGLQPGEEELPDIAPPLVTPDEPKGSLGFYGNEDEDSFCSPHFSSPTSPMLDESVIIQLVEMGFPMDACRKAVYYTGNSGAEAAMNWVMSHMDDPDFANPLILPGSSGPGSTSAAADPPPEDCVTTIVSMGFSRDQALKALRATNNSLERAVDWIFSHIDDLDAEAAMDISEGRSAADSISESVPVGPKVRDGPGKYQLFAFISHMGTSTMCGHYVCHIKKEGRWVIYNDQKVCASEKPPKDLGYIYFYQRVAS
In short: as §1

USP54 = USP54 (UniProt Q70EL1)
In short: as §1

USP7 = USP7 (UniProt Q93009)
In short: as §1

USP8 = molecular target: T5, USP8 (UniProt P40818)
T5 sequence (whole entry): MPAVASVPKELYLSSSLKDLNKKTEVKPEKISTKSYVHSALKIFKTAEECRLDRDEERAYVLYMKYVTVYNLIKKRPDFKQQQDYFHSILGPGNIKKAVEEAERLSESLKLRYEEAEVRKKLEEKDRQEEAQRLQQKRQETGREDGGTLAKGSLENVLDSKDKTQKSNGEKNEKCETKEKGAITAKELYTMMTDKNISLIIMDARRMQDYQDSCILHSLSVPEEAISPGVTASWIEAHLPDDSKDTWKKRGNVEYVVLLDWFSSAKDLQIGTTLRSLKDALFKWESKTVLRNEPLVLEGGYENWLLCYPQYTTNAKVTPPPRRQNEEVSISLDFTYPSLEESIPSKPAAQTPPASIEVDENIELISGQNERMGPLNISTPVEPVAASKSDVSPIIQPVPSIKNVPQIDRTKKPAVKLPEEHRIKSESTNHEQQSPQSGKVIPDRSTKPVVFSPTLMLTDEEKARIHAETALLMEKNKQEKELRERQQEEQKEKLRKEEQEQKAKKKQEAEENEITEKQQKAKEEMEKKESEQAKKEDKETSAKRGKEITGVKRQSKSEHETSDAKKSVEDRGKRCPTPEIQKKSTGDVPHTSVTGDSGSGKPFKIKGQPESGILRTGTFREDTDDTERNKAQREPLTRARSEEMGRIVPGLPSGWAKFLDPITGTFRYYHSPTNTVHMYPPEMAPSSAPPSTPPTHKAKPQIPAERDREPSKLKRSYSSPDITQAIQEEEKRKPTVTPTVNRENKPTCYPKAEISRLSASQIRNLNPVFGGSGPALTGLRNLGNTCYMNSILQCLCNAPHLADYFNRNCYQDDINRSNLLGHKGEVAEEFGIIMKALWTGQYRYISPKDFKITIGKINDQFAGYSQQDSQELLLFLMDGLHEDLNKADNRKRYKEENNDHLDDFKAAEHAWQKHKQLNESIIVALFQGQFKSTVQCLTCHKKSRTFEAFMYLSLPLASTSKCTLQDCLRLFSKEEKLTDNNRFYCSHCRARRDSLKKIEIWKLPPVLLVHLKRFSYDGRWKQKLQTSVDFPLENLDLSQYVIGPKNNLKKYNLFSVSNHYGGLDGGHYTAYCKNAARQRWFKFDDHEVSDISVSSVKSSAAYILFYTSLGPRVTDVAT
In short: as §1

USP9X = USP9X (UniProt Q93008)
In short: as §1

UniProt O00487 = molecular target: UniProt O00487
In short: as §1

Measured: log2 ratio of Biotin-Ahx-Ub-VS probe labelling

Chain of USP46 (P62068 whole entry): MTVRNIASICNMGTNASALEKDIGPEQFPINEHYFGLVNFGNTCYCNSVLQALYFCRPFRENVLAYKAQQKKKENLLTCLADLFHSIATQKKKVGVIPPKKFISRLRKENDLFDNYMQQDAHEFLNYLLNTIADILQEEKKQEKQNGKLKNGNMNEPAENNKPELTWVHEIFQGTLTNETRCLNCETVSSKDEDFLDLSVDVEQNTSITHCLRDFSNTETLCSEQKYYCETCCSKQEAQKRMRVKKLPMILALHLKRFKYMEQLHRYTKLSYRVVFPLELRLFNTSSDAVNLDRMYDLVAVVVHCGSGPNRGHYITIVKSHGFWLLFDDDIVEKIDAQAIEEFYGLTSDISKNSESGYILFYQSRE
Chain of USP9X (Q93008 whole entry): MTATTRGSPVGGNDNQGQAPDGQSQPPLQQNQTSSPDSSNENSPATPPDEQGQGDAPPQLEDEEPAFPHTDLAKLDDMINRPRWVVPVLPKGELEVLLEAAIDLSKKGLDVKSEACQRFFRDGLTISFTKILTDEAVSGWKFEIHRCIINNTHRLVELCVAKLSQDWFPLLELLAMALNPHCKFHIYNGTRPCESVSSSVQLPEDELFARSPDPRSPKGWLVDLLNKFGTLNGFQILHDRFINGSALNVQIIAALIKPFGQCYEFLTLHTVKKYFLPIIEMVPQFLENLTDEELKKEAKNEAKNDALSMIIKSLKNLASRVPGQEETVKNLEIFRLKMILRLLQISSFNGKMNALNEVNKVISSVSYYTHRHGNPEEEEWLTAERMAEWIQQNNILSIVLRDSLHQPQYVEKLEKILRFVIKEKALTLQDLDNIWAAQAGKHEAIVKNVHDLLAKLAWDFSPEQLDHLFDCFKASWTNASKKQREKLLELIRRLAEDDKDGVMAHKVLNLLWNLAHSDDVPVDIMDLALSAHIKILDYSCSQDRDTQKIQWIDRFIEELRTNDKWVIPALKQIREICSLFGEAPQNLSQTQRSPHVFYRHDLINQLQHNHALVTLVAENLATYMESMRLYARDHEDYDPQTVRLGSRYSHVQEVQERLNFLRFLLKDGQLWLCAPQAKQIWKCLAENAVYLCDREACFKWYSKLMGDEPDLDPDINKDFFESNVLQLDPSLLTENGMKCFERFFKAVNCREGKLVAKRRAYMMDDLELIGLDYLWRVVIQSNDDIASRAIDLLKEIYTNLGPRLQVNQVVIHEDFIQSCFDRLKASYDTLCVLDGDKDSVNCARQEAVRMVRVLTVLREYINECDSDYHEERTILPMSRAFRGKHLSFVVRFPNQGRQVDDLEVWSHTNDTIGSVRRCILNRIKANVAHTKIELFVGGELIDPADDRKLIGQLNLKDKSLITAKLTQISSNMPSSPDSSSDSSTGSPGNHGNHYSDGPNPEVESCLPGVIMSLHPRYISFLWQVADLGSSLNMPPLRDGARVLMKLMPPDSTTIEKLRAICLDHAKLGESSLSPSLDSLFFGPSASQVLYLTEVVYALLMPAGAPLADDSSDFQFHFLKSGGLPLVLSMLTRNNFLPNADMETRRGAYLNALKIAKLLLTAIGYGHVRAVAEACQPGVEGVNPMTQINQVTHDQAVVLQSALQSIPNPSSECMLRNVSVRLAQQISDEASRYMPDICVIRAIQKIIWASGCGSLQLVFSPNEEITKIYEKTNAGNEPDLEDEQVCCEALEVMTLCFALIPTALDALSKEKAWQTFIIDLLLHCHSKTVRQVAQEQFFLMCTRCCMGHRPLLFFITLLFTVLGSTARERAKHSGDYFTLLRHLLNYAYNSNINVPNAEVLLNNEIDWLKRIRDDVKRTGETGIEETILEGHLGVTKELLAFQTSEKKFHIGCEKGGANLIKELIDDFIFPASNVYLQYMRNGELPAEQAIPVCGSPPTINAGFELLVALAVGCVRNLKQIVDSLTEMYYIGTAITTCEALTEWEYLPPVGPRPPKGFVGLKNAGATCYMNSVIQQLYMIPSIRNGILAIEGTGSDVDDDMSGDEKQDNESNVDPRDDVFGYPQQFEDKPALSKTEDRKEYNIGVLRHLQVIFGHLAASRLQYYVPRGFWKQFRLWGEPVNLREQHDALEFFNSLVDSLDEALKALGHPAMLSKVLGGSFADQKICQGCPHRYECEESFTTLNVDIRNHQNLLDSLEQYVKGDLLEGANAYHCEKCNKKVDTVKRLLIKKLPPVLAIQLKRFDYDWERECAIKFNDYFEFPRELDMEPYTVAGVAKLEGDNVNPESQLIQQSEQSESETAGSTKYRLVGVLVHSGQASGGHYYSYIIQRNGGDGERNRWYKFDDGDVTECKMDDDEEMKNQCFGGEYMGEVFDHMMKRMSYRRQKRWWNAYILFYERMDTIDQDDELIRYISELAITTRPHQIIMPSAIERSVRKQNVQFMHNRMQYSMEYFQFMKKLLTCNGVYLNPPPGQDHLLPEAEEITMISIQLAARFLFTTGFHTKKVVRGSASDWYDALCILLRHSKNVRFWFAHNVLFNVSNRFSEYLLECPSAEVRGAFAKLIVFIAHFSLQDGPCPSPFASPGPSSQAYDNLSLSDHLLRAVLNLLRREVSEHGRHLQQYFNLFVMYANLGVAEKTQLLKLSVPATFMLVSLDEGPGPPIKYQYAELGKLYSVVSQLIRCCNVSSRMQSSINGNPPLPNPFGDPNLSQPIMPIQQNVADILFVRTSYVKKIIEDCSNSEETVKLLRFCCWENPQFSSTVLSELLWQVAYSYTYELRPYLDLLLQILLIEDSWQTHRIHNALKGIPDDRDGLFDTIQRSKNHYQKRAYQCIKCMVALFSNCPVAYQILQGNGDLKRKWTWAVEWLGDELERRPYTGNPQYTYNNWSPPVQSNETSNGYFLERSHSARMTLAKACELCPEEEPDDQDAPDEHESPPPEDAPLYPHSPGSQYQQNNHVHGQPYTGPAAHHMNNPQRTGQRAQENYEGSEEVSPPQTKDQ
Chain of UniProt O00487 (O00487 whole entry): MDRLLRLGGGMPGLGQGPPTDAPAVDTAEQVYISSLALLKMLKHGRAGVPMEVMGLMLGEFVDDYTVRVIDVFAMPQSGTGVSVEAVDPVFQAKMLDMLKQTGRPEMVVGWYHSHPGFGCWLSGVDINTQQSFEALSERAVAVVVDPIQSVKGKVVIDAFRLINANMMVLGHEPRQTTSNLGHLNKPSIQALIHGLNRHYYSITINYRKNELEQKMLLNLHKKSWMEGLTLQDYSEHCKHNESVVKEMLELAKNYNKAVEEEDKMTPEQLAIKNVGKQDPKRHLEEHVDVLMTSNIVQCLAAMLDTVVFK
Chain of USP7 (Q93009 whole entry, looked up): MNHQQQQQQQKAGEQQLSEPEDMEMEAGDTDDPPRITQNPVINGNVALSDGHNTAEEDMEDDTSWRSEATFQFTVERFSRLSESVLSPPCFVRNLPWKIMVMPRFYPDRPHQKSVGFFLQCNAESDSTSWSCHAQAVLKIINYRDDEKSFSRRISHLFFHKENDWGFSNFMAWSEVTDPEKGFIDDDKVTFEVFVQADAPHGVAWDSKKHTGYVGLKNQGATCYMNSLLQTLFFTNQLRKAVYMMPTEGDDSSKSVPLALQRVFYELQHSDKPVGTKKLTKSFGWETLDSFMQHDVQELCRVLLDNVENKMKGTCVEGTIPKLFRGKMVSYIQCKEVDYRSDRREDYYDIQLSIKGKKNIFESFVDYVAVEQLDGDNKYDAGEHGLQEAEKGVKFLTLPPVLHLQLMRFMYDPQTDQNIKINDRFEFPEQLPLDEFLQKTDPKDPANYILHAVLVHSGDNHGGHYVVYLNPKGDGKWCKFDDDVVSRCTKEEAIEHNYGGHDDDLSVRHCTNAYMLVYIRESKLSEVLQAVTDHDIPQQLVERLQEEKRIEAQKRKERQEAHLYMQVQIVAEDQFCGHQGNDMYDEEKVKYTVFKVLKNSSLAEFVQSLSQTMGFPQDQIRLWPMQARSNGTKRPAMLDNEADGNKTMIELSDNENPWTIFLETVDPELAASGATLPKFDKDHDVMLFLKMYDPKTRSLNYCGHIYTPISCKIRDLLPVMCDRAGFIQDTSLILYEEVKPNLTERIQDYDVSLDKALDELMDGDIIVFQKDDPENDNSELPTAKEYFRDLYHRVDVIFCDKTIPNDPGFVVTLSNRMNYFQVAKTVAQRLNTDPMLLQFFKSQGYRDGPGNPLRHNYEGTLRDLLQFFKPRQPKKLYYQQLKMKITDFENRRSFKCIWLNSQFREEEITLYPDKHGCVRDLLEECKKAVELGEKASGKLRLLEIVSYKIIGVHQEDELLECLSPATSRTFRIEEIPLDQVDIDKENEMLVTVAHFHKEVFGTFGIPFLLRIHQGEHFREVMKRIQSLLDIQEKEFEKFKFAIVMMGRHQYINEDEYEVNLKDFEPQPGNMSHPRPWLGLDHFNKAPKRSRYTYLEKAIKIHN

Cc1cc(NC(=O)CCl)n(-c2ccccc2)n1
inactive: USP42 0.45 | USP46 -0.023 | USP47 -0.584 | USP48 0.128 | USP5 -0.00592 | USP54 -0.0011 | USP7 -0.0104 | USP8 -0.118 | USP9X 0.0409 | UniProt O00487 -0.0689
